Data as given in PubChem BioAssay (NCATS).
Records with an inconclusive call do not appear. Entries that show only a call come without a potency. A number with no mark means an inactive call. Activity calls are given as the source filed them. Calls come from the whole dose curve; as a rule, active = well fitted curve in the direction sought with a large enough effect; inconclusive = small, poorly fitted or top-dose-only effect, or another doubt; inactive = no such curve, though single readings can be large; an effect the other way counts as inactive or inconclusive.

What was measured:
[1] = P-glycoprotein substrates identified in KB-3-1 adenocarcinoma cell line, qHTS therapeutic library screen (AID 1346986); conditions: KB-3-1 parental cells viability, CellTiter-Glo, 72 h; series mostly up to 44.5 µM; note: nearly all actives have a fitted effect of over 60% in size
Outline: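 Compounds were tested in dose-response against KB-3-1 and KB-8-5-11 cells at 37 degree C for 72 h, and viability was measured by luminescence. AC50 values came from curve fitting with class-based activity calls.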

[2] = P-glycoprotein substrates identified in KB-8-5-11 adenocarcinoma cell line, qHTS therapeutic library screen (AID 1346987); conditions: KB-8-5-11 (P-gp overexpressing) viability, CellTiter-Glo, 72 h; series mostly up to 44.5 µM; note: nearly all actives have a fitted effect of over 65% in size
Outline: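 P-gp-mediated resistance screen: KB-8-5-11 cells treated 72 h with compounds in dose-response. CellTiter-Glo viability.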

SMILES	Potency [1]	Potency [2]	outcome [1]	activity change, negative = cytotoxicity [2]
CC(C)(C)NCC(O)COc1cccc2c1CCCC2=O (stereo not drawn)	inactive	inactive		
CC1(C)C(=O)N2c3ccccc3[C@]3(CC(n4cnc5ccccc5c4=O)C(=O)O3)[C@H]2N1O (stereo partly drawn)	inactive	inactive		
Cc1ccc2c(c1)C=Cc1cc(C)ccc1C2c1cn(Cc2ccc(C(=O)Nc3nn[nH]n3)o2)c(=O)[nH]c1=S	inactive	inactive		
CCOc1nc2cccc(C(=O)OCc3oc(=O)oc3C)c2n1Cc1ccc(-c2ccccc2-c2noc(O)n2)cc1	inactive	inactive		
COC(=O)CC[C@@H](C)[C@H]1CC[C@H]2[C@@H]3CC(=O)[C@H]4C[C@H](OC(C)=O)CC[C@]4(C)[C@H]3CC[C@]12C	inactive	inactive		
COc1cc(COC2OC(CO)C(O)C(O)C2O)cc(OC)c1O (stereo not drawn)	inactive	inactive		
Nc1ncnc2c1ncn2[C@H]1CCCO1	inactive	inactive		
CC1(C)CC[C@]2(C(=O)O)CC[C@]3(C)C(=CCC4[C@@]5(C)CC[C@H](O[C@@H]6O[C@H](C(=O)O)[C@@H](O)[C@H](O)[C@H]6O)C(C)(CO)C5CC[C@]43C)C2C1 (stereo partly drawn)	inactive	inactive		
C[C@@H]1O[C@@H](O[C@H]2[C@H](OC(=O)[C@]34CCC(C)(C)C[C@H]3C3=CCC5[C@@]6(C)C[C@H](O)[C@H](O[C@@H]7O[C@H](CO[C@@H]8OC[C@H](O)[C@H](O)[C@H]8O)[C@@H](O)[C@H](O)[C@H]7O)C(C)(C)C6CC[C@@]5(C)[C@]3(C)C[C@H]4O)OC[C@@H](O)[C@@H]2O)[C@H](O)[C@H](O[C@@H]2OC[C@](O)(CO)[C@H]2O)[C@H]1O[C@@H]1OC[C@H](O)[C@H](O[C@@H]2OC[C@@H](O)[C@H](O)[C@H]2O)[C@H]1O (stereo partly drawn)			inactive [at 9.29 µM]	7.52% [at 9.29 µM]
